Measured values as given in ChEMBL document CHEMBL3988442, “University of Dundee, Small-Polar-MMV Screening Library” (2021).
About 13,000 (27%) of roughly 48,000 compounds showed an effect of 50% or more. The list shows a part of the results.

The molecules below were run on Wolbachia pipientis (assay: Anti-Wolbachia Cell-Based Screen). Conditions: 5 µM.
Type: functional
Parameters: scale not given: in the data most compounds retested in dose-response had high values

Row | SMILES | Percent Effect [%]
1 | CCCNC(=O)CN1CCCC1c1nc(Cc2ccc(F)cc2)no1 (stereo unspecified) | -9.393
2 | CCOCCN1CCN(CC(=O)N2CCCC2)CC1C (stereo unspecified) | -3.155
3 | CCNc1cc2c(nn1)CCN(C(=O)c1cccc3c1OCCO3)C2 | 1.992
4 | CCCn1nc(-c2nc(C3CC3)no2)ccc1=O | -1.199
5 | CC(C)CN1C[C@@H]2C(=O)NC3(CCN(C(=O)c4cccnc4)CC3)[C@@H]2C1 | 1.9
6 | Cc1nn(C)cc1NC(=O)CC1CCN(C(=O)Cc2ccccc2)CC1 | 152.2
7 | O=C(CN1CCN(c2nccs2)CC1)Nc1cccnc1 | 105.2
8 | Cc1ccnc2c1NC(=O)CN2C(=O)CCC(F)(F)F | -8.698
9 | Cc1ccc2c(c1)SCC(=O)N2CC(=O)N1CCCC1c1cc(C)no1 (stereo unspecified) | 3.294
10 | CCCN(CCO)C(=O)C1CCC(=O)N(Cc2ccc(Cl)cc2)C1 (stereo unspecified) | -2.566
11 | CN(Cc1ccsc1)Cc1nc(-c2ccncc2)no1 | -1.44
12 | O=C(CCc1cnn(-c2ccccc2)c1)N1CCCC(n2cccn2)C1 (stereo unspecified) | -6.718
13 | N#Cc1cccc(CN2CCCC2Cn2cncn2)c1 (stereo unspecified) | -16.52
14 | O=C(Nc1ccc(-c2ccccc2)cn1)C1CCCN1C(=O)C1CC1 (stereo unspecified) | -4.535
15 | CCN(CC)CCNC(=O)c1ccc(-n2ccc3ccccc32)s1 | 94.19
16 | CC(C)NC(=O)N1CCC2(CC1)Cc1ccccc1CN(C)C2=O | 105
17 | Cc1n[nH]c(C)c1C1CCCN1C(=O)c1coc(Br)c1 (stereo unspecified) | 4.835
18 | Nc1ncc(C(=O)N2CCC3(CCCO3)CC2)c(-c2ccccc2)n1 | -10.16
19 | O=C(NCCCO)Nc1cnc2cc(Cl)ccc2c1O | 96.93
20 | CC(C)n1cc(CN2CCCN(C(=O)c3cccnc3O)CC2)cn1 | -1.686
21 | O=C(CCC(=O)N1CCc2ccccc2C1)c1cccs1 | 11.35
22 | COCc1cccc(NC(C(N)=O)c2ccc(Br)cc2)c1 (stereo unspecified) | 31.5
23 | Cc1nn(-c2ccccc2)c(C)c1CNC1CCc2ncnn2C1 (stereo unspecified) | 1.377
24 | Cc1cccc(N2CCCC3(C2)CN(c2nncs2)CCO3)c1 (stereo unspecified) | -21.39

Row | SMILES | Percent Effect [%]
25 | CC(NCc1nnc2n1CCCC2)C(=O)N1CCc2sccc2C1 (stereo unspecified) | 124.2
26 | CCSc1ccccc1C(=O)N(CCOC)Cc1ccoc1 | 121.3
27 | CCN(c1ccc(C(=O)N2CCC(C)CC2)cc1)S(=O)(=O)CC | 137.9
28 | Cc1ccc(C)c(NS(=O)(=O)c2cc3c(c(C(=O)O)c2)OCCO3)c1 | 110.3
29 | CN1CCCC2(CCN(c3cc(C(F)(F)F)nc(N(C)C)n3)C2)C1=O (stereo unspecified) | 7.307
30 | Cc1ccc(CN2CCc3ncc(CNS(C)(=O)=O)n3CC2)o1.O=C(O)C(F)(F)F | -0.4637
31 | Cc1cc(C)c(C(=O)NC2CCCc3nc(N(C)C)ncc32)cc1C (stereo unspecified) | -4.078
32 | Cc1nccc(NCc2cncc3c2CCN(CC2CCOC2)C3)n1.Cl.Cl (stereo unspecified) | 113.7
33 | Cc1nc(C)n(CC2CCCCN2Cc2cnc(C)s2)n1 (stereo unspecified) | 97.07
34 | N#CCCCN1CCCC1Cc1ccccc1 (stereo unspecified) | -5.887
35 | CC(=O)N1CCN(CCCSCc2ccccc2)CC1 | -1.866
36 | CNC(=O)C1(CCCc2ccccn2)CCN1Cc1coc(C)n1 (stereo unspecified) | 87.23
37 | Cc1n[nH]cc1CNC(C(=O)N1CCOCC1)c1ccccc1 (stereo unspecified) | 6.045
38 | CCn1nc2c(cc1=O)CN(Cc1nc(-c3ccoc3)no1)CC2 | -3.016
39 | COc1cccc(CN2CCC(O)(c3ccc(C)cn3)CC2)c1OC | -1.243
40 | CN1CCN(Cc2cn3c(n2)CN(Cc2ccncc2)CC3)CC1 | 100.2
41 | Cc1nnc(-c2cccc(C#N)c2)n1C1CCN(C(C)C)C1=O (stereo unspecified) | 107.2
42 | Cc1cc(C)c(CNC(=O)N2CCC(N3CCCCC3)CC2)c(=O)[nH]1 | -48.68
43 | COc1ccc(CN(C)[C@@H]2CN(C(=O)c3ccnn3C)C[C@H]2O)cc1 | 97.48
44 | O=C(CN1CCCCC1)NCc1cccnc1-n1cnc2ccccc21 | -3.687
45 | O=C(CCc1nccs1)N1CCN(c2ccc(Cl)cn2)CC1 | 142.1
46 | Cc1ccc2nc(C3CCCN(CC(C)C)C3)nc(O)c2c1 (stereo unspecified) | 109.3
47 | O=C1CCCN1C1CCCN(CCOc2ccc(F)cc2)C1 (stereo unspecified) | -5.922
48 | CCc1nsc(NC2CCOC3(CCCC3)C2)n1 (stereo unspecified) | -3.423

Row | SMILES | Percent Effect [%]
49 | Cn1cc(CN2CC[C@H]3O[C@@H](C(=O)NC4CC4)CC[C@H]32)cn1.O=C(O)C(F)(F)F.O=C(O)C(F)(F)F | 2.978
50 | Cc1ccc(N2CCCC(NCc3cccc4c3OCCO4)C2)nn1 (stereo unspecified) | 17.19
51 | O=C(NCCc1ccccc1)NCCN1CCC(c2cccs2)CC1 | 129.5
52 | COCC(=O)N1CCN(C(C)C(=O)NC(C)C)CC1 (stereo unspecified) | 2.538
53 | CN(Cc1ccco1)Cc1ccccc1CNC(=O)c1cc[nH]n1 | -6.684
54 | Cc1ccc(CN2C[C@@H](C(=O)O)[C@H](c3ccccn3)C2)o1 | 12.21
55 | CC(C)c1cc(C(=O)N2CCCN(Cc3ccccc3)CC2)n[nH]1 | -13.62
56 | Cc1cc(-c2ccccc2C(=O)O)nc(C2CCCN(C(C)C)C2)n1 (stereo unspecified) | 128.4
57 | O=C(O)Cn1ccc(=O)c2ccc(Cl)cc21 | 126.4
58 | CN(C)C(=O)C1(CCCc2ccncc2)CCCN1 (stereo unspecified) | -8.359
59 | Cc1cc(F)ccc1OC1(C(=O)O)CCN(Cc2cccnc2N)CC1 | -8.297
60 | CCOCC(=O)NCCn1ccc(-c2ccccn2)n1 | 107
61 | COCc1noc(-c2nn(-c3ccc(F)cc3)c3c2CCC3)n1 | -5.396
62 | CCn1cnnc1CNC(=O)N(C)Cc1ccccc1OC | -13.71
63 | O=C(N[C@@H]1CCN(C(=O)c2ccc(F)cc2Cl)C[C@H]1O)c1ccccn1 | -3.407
64 | NC(=O)C1CN(C(=O)NCC2(c3ccc(F)cc3)CCC2)CCO1 (stereo unspecified) | 2.915
65 | CC(=O)c1cccc(NC(=O)C2CN(S(=O)(=O)C3CC3)C2)c1 | 8.617
66 | CC(C)c1nc2n(n1)CC(NCC(=O)NCCC1=CCCCC1)CC2 (stereo unspecified) | -9.722
67 | CCC(C)(C)NC(=O)CN(C)C(c1cccc(F)c1)c1ccccn1 (stereo unspecified) | 3.895
68 | CCc1n[nH]c(C2CN(Cc3nc(C4CC4)no3)CCO2)n1 (stereo unspecified) | 14.51
69 | Cc1csc(N(C)C(=O)C(c2c(F)cccc2Cl)N(C)C)n1 (stereo unspecified) | 1.249
70 | Cc1cc(N2CCc3c(nc(C(C)C)n3C)C2)nc(N)n1 | 12.43
71 | Cc1cccc(-c2noc(CN3CCOCC3C)n2)c1 (stereo unspecified) | 119.9
72 | CCOCCCNC(=O)c1cn(CC)nc1C | 9.774

Row | SMILES | Percent Effect [%]
73 | Cc1ccsc1C(=O)N1CCC(c2nccn2Cc2ccncc2)CC1 | -26.92
74 | CS(=O)(=O)N1CCCC12CCCN(C(=O)c1ccc3c(c1)OCO3)C2 (stereo unspecified) | -9.352
75 | CCOC(=O)N1CCN(C(=O)Cn2ccc3ncccc3c2=O)CC1 | -21.73
76 | c1cnc(N2CCCn3c(nnc3Cn3cccn3)C2)nc1 | 3.271
77 | Cn1ccc(C(=O)N2CCCC(c3cc4cccnc4c(O)n3)C2)n1 (stereo unspecified) | 126.9
78 | CCc1ccc2nc(C)cc(C(=O)N[C@@H]3C[C@@H](CO)N(C)C3)c2c1 | 90.46
79 | Cc1cc(=O)n(CC(=O)Nc2ccc(C(N)=O)cc2)nc1C | 4.74
80 | N#Cc1ccc(OCCOc2ccccc2C(=O)N2CCOCC2)cc1 | 2.422
81 | c1ccc(-c2nc(CN3CCOC(Cn4cccn4)C3)cs2)cc1 (stereo unspecified) | -16.04
82 | Cc1cc(C)n2ncc(CN3CCC(Cn4cc(CO)nn4)CC3)c2n1 | 8.529
83 | COc1cccc2cc(CNCc3ccc(N4CCCC4)nc3)oc12 | 106.9
84 | Cc1oc(-c2cccs2)nc1C(=O)N(C)C1(C#N)CCC1 | 6.807
85 | COc1ccc(OC)c(C2CCN(C3CCN(C(C)=O)CC3)C2)c1 (stereo unspecified) | -1.425
86 | CC(=O)NCc1ccc(C(=O)N2CCCC2c2cnn(C)c2)cc1 (stereo unspecified) | 89.24
87 | Cc1ccc2c(c1)c(CNC(=O)C1CCN(CC(N)=O)CC1)nn2C | 11.07
88 | CNC(=O)N1CCc2cc(C(=O)N(C)C)c(NCC3CC3)nc2CC1.O=C(O)C(F)(F)F | 7.418
89 | CC(C)c1noc(C2CCCN2C(=O)Cc2cn3ccsc3n2)n1 (stereo unspecified) | 5.125
90 | Cc1nc2c(c(=O)[nH]1)CN(Cc1ccc3c(c1)CCCN3C)CC2 | 56.56
91 | Cc1nc(CN(C)C2CCN(Cc3sc(C)nc3C)C2)no1 (stereo unspecified) | -5.233
92 | Cc1nc(COc2ccc(OC(C)C(N)=O)cc2)oc1C (stereo unspecified) | 1.86
93 | Cn1ncc2c(=O)[nH]c(CN(Cc3cccc(F)c3)C3CC3)nc21 | 7.175
94 | CC(C)NC(=O)N1CCN(C(=O)N(C)C)CC2(CC(=O)N(C)C2)C1 (stereo unspecified) | 11.38
95 | COC(=O)CCC(=O)N1CCC2(CN(Cc3cccc(F)c3)C2)C1 | -9.48
96 | CCCn1ccnc1CN1CCC(Oc2ccc(Cl)cc2)(C(=O)O)CC1 | -1.396
